The entries come from a sample that favours hits as a whole.
IMPase Li cell – cell-permeable IMPase inhibitors with lithium potentiation. CHO-M1 cells, IP1 TR-FRET (IP-One), carbachol + lithium. Potency, µM (highest dose often 59.4 µM), without a hit: at the highest dose activity, negative = IMPase inhibition, actives largely listed as inhibitors. 0.35% of 210,000 active;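 note: IP1 builds up when IMPase is blocked and the TR-FRET signal falls; plate controls were basal vehicle for no effect and high inhibitor control for full effect; nearly all actives have a fitted effect of over 50% in size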
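Concentration–response in CHO-M1 cells, lithium-potentiated; 30 min at 37C. IP1 detected by competitive TR-FRET after 10 min lysis at RT. Hill-fitted AC50.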
NPSR antag – antagonists of human neuropeptide S receptor cAMP signaling; CHO-NPSR cells, cAMP TR-FRET, antagonist mode; Potency, µM (doses to about 38.3 µM), for inactives: top-dose activity change, negative = inhibition, most hits filed as inhibitors; 1% of 220,000 active; AID 1461; note: nearly all actives have a fitted effect of over 50% in size
Target sequence (Q6W5P4 whole entry, looked up): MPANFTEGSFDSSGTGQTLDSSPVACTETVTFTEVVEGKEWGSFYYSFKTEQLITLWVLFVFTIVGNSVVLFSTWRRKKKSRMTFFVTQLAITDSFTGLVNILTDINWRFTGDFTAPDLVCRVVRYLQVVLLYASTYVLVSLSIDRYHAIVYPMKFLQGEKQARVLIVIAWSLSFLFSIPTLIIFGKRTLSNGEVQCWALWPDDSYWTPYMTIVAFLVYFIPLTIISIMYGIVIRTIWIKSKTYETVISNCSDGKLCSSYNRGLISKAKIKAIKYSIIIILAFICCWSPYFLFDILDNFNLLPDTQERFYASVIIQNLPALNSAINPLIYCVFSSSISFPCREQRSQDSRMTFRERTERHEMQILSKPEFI
ERK EGF inh – inhibitors of EGF-stimulated ERK signaling pathway; HEK293-V1b, EGF-stimulated phospho-ERK AlphaScreen; Potency, µM (top dose mostly 11.5 µM), for inactives: at the highest dose activity change, negative = inhibition, actives largely listed as inhibitors; 0.41% of 130,000 active; AID 1454;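 note: plate controls were stimulated vehicle wells for no effect and unstimulated vehicle basal for full effect; nearly all actives have a fitted effect of over 55% in size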
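Homogeneous cell-based phospho-ERK assay: HEK293/V1b cells in 1% FBS, compound 30 min then EGF 5 min, AlphaScreen luminescence. Activity normalized between DMSO and 25 nM EGF controls; AC50 from Hill modelling.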
Numbers without * were called inactive; ? = inconclusive; / = no result given; ! = not confirmed by another sample; [ ] = dose if it differs, or a comment. Calls come from the whole dose curve; as a rule, active = well fitted curve in the direction sought with a large enough effect; inconclusive = small, poorly fitted or top-dose-only effect, or another doubt; inactive = no such curve, though single readings can be large; an effect the other way counts as inactive or inconclusive. Unless noted, % is set by controls: 0 for no effect and ±100 for the full control effect; potency is the fitted concentration of half-maximal effect.

SMILES | IMPase Li cell | NPSR antag | ERK EGF inh
O=C(c1ccco1)N1CCC2(CC1)CN(c1ccccc1)C2 | -6% | / | 0%
CN(C)S(=O)(=O)c1ccc(-c2csc(N/N=C/c3ccco3)n2)cc1 | / | -9% | 20µM*
Cc1ccc(/C=C2\Oc3c(ccc(O)c3CN3CCN(C)CC3)C2=O)cc1 | 4% | 7.9µM* | -7%
Cc1ccc(C(=O)Nc2nc(C)c(C(=O)Nc3ccc4c(c3)CCC4)s2)cc1 | -4% | -18% | -3%
OC1(c2ccc(Br)cc2)CN(c2ccccc2)C2=[N+]1CCS2 (stereo not drawn) | 14% | -35% | 1%
CC(C)OC(=O)CC(=O)CSc1nc(-c2ccc(F)cc2)cc(-c2ccccc2)c1C#N | 6% | ? | 3%
CC(=O)c1sc(Nc2ccc(C)cc2)nc1C | -5% | 12% | 1%
CCN1/C(=C/C=C/C=C/c2sc3ccccc3[n+]2CC)Sc2ccccc21 | -3% | 7.9µM* | /
CC(C)CNC(=O)O | -7% | / | /
C[C@@]12C[C@H](O)C3[C@H](CCC4=CC(=O)CC[C@]43C)[C@H]1CC[C@@H]2c1csc(N)n1 (stereo partly drawn) | 14% | / | /
O=C(c1ccccc1)c1c2c(cc3sc4ccccc4[n+]13)-c1cccc3cccc-2c13 | 30% | 10µM* | 0%
COc1ccc(-c2nc3cnc(N4CCN(C)CC4)nc3n(CCc3ccccc3)c2=O)cc1 | -25% | / | /
O=C(OCc1ccccc1)[C@@H]1COC(c2ccc(Br)cc2)=N1 | 5% | / | /
COc1cc(C)c(CC/C(C)=C/C=C/C(C)=O)c(C)c1C | 26% | / | -12%
S=C(CN1CCCC1=S)NCCc1ccccc1 | / | 3% | -3%[57.5 µM]
COc1ccc(N2CCN(C(c3ccc4ncccc4c3)c3nnnn3C(C)C)CC2)cc1 (stereo not drawn) | / | -10% | 10%[57.5 µM]
COCC(=O)O[C@]1(CCN(C)CCCc2nc3ccccc3[nH]2)CCc2cc(F)ccc2[C@@H]1C(C)C | 11% | 10µM* | 10%
Cc1sc2cc3c(c(C(=O)c4ccccc4)[n+]2c1C)-c1cccc2cccc-3c12 | 37% | ? | 8%
Cc1cc(N2CCOCC2)nc2ccc(Cc3ccc4nc(N5CCOCC5)cc(C)c4c3)cc12 | 11% | / | /
Nc1ccc(-c2ccc(Nc3cc(S(=O)(=O)O)c(N)c4c3C(=O)c3ccccc3C4=O)cc2)c(S(=O)(=O)O)c1 | -8% | / | /
COc1cc2ccc(=O)oc2cc1O | 10µM*! | / | -14%
CCc1ccccc1NC(=O)c1nnn(CC(=O)Nc2cccc(C)c2)c1N | -4%[38.3 µM] | 5%[46.1 µM] | /
Cc1noc(C)c1-c1nccc(NCc2cccs2)n1 | 26% | / | /
CCCC1(c2ccccc2)NC(=O)N(CC(=O)Nc2cc(C)on2)C1=O (stereo not drawn) | 4% | -3% | 6%
O=[N+]([O-])c1nn(-c2ccc3c(c2)OCCO3)n(O)c1=Nc1ccc(Cl)cc1 | 14%[38.3 µM] | -15%[46.1 µM] | /
SMILES | IMPase Li cell | NPSR antag | ERK EGF inh
CCC(=NCCc1c(C)[nH]c2ccccc12)C1=C(O)CC(c2ccccc2)CC1=O (stereo not drawn) | 20% | -55% | 8%
COc1ccc(-c2nc3c(c4c2C[C@H](c2ccccc2)OC4)CN(C(=O)Cc2cccs2)CC3)c(C)c1 | 14% | / | /
C/C=C/c1ccc2oc(-c3ccc(O)cc3)c(C)c2c1 | 2% | / | ?
Cc1ccc(C)c(/C(O)=C2\C(=O)C(=O)N(Cc3cccnc3)C2c2cccnc2)c1 (stereo not drawn) | 7.1µM* | -7%[46.1 µM] | /
CC/C=C\C[C@H](O)/C=C/C=C\C/C=C\C/C=C\CCCC(=O)O | 7% | / | -12%
CCOc1ccc2nc(SCC(=O)N3CCCCCC3)c(C#N)cc2c1 | 0%[38.3 µM] | ? | /
c1ccc(Nc2cc(-c3ccoc3)ncn2)cc1 | -7% | / | /
COc1cccc(/C=N/Nc2nc(Nc3ccccc3)nc(-n3nc(C)cc3C)n2)c1O | 33%[38.3 µM] | 2.5µM* | /
CCc1nnc(NC(=O)CSc2nc(-c3ccccc3)cc(-c3ccc(F)cc3)c2C#N)s1 | 10µM* | 10µM* | /
CC(C)c1ccc(S(=O)(=O)c2cc3cc(Br)ccc3oc2=O)cc1 | 14µM* | -52% | 7%
COc1ccc(N2CCC(CNC(=O)Nc3ccc(OC)cc3OC)C2)cc1 (stereo not drawn) | 19%[38.3 µM] | ? | /
CCNC(=O)[C@H](C)/C=C/C(NC(=O)OCc1ccccc1)c1ccc(C(=O)OC)cc1 (stereo partly drawn) | 2% | / | 0%
O=C(NC(NC(=S)Nc1ccc(Cl)cc1Cl)C(Cl)(Cl)Cl)c1cccc([N+](=O)[O-])c1 (stereo not drawn) | 33%[38.3 µM] | 10µM* | /
CS(=O)(=O)Nc1cccc(-c2ccc3ncnc(N4CCNCC4)c3c2)c1 | 15% | / | /
CN1CCN(c2ccccc2NC(=O)c2ccc(-c3ccc(Cl)cc3Cl)o2)CC1 | 12%[38.3 µM] | ? | /
NCC1OC(O[C@@H]2[C@H](O)[C@@H](OC3C(O)C(N)CC(N)C3OC3OC(CO)C(O)C(O)C3N)O[C@@H]2CO)C(N)C(O)C1O (stereo partly drawn) | -8% | 3%[46.1 µM] | -2%
COc1ccccc1NC(=O)C1(C)Cc2ccccc2C(=O)O1 (stereo not drawn) | 8%[38.3 µM] | 1%[46.1 µM] | /
CC(=O)c1sc(NC(=O)C(C)C)nc1C | 11µM* | 29%[46.1 µM] | /
O=c1c(-c2ccc(F)c(F)c2)nc2cncnc2n1C1CC1 | -6% | / | /
COc1ccc(NCc2c(O)ccc3ccccc23)cc1 | 1% | / | /
CCN(CC)S(=O)(=O)c1ccc(Cl)c(NC(=O)COC(=O)c2ccc(O)cc2)c1 | 25% | -38% | 28µM*
CCc1nnc(NC(=O)CSc2nc(C3CCCCC3)nc3ccccc23)s1 | 7.9µM* | 11%[46.1 µM] | /
N[C@@H](CCCCO)C(=O)O | 4% | / | /
O=S1(=O)Nc2c(ccc3cccnc23)-c2ccccc21 | 11%[38.3 µM] | 3.2µM* | /
CC(=O)c1sc(Nc2ccccn2)nc1C | 14µM* | 18%[46.1 µM] | /
COc1cccc([C@@H]2Oc3ccc(OC)cc3C(=O)[C@H]2OC(=O)NCCOc2ccccc2)c1 | -13% | / | -2%
CN(C)S(=O)(=O)c1ccc(-c2csc(N/N=C/c3ccc(O)cc3)n2)cc1 | / | 13µM* | 11µM*
CCn1c2c(c3cc(OCC(C)C)ccc31)CCCC2=O | 0% | -15%[46.1 µM] | ?
CCOC(=O)c1nn(-c2ccc(F)cc2)c2nc(-c3ccccc3)c(C#N)c(=O)n12 | 1% | -30% | 7%
Cc1ccc(C(C)C)c(OCc2ccc(C(=O)N/N=C/c3cccc(O)c3O)cc2)c1 | 16% | 10µM* | -1%
